Measured values as given in PubChem BioAssay (NCI).
Compounds without any hit were thinned out: in the full panel of roughly 83,000, 20% have a hit.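 Cells were grown in 96-well plates and exposed to the test compound at a single concentration for 48 hours; results are reported as percent growth, with values below 10 considered active.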 Unmarked numbers belong to inactive results. Activity calls are given as the source filed them.

Test system: HL-60(TB) leukemia
Experiment: NCI-60 one-dose screen, 48 h (100 = growth as untreated, 0 = no growth, -100 = all killed)
Conditions: 10 µM unless noted

SMILES	growth
Nc1c(C(=O)Nc2cccc3ccccc23)sc2nc3c(cc12)CCCCCC3	-31% (active)
COc1ccc2nc(-c3cc(-c4cc(OC)c(OC)c(OC)c4)n[nH]3)[nH]c2c1	-38.7% (active)
c1csc(C2=NN3C(C2)c2ccccc2OC3c2ccncc2)c1 (stereo not given)	97.8%
COC(=O)c1c2c(c[n+]([O-])c1C)C(=O)C=CC2=O	28.1%
C=C1C(=O)O[C@H]2[C@H]1CC/C(COC(=O)CCCCC(=O)OC/C1=C/CC[C@@]3(C)O[C@H]3[C@H]3OC(=O)C(=C)[C@@H]3CC1)=C\CC[C@@]1(C)O[C@@H]21	2.37% (active)
Cc1cccc2nc3ccccc3c(Nc3ccc(NS(C)(=O)=O)cc3)c12	1.14% (active)
O=c1c2cccc3c(Nc4ccccn4)ccc(c32)c2nc3ccccc3n12	62.3%
COc1ccc(C2=C/C(=C\c3ccc(Cl)cc3)C(=O)NN2C(=S)NN)cc1	93.3%
CN1CCN(CCC(=O)Nc2cccc(-n3cc(-c4ccncc4)c(-c4ccc(Cl)c(O)c4)n3)c2)CC1	5.71% (active)
c1ccc2nc(Cn3c[n+](Cc4ccc5ccccc5n4)c4ccccc43)ccc2c1	-40.1% (active)
CCn1c(SCC(=O)N/N=C(\C)c2ccc(Cl)cc2)nc2c1c(=O)n(C)c(=O)n2C	101%
CC(=O)C[n+]1ccccc1Sc1ccc(Cl)cc1	28.4%
COc1ccc2[nH]c(C(=O)OCc3ccc4cccc(O)c4n3)cc2c1	-36.8% (active)
N#Cc1c(N)nc2c(c1N)C(c1ccc(Cl)cc1)C1=C(CCCC1=O)N2c1sc2c(c1C#N)CCCC2 (stereo not given)	89.2%
COc1ccc(S(=O)(=O)NCCCNc2nccc(-c3c(-c4cccc([N+](=O)[O-])c4)nc4sccn34)n2)cc1	22.9%
COc1ccc(Cn2cc3c(c2-c2cc(OC)c(OC)c(OC)c2)CCc2c(CO)noc2-3)cc1	-36.2% (active)
Cn1c(=O)[nH]c(=O)c2nc3c(nc21)-c1ccccc1C3=O	101%
Cc1nc2sc(C(=O)Nc3cccc4ccccc34)c(N)c2cc1C(O)c1ccccc1 (stereo not given)	-55.1% (active)
O=c1c2cc(F)ccc2sc2c(N3CCNCC3)nc3ccc(F)cc3c12	3.71% (active)
COc1ccc(/C=C2\COc3ccc(O)cc3C2=O)cc1OC	3.81% (active)

SMILES	growth
CC1=CC(C)=Nc2ccc(Cl)cc2N1	101%
Cc1cc2c(-c3nc4ccccn4c3Nc3cccc4ccccc34)c(O)c(O)cc2c(O)c1-c1c(C)cc2c(-c3nc4ccccn4c3Nc3cccc4ccccc34)c(O)c(O)cc2c1O	28.6%
C=CC(=O)OC1CCC(C(C)(C)CC)CC1 (stereo not given)	84%
O=S(=O)(NCCNc1nccc(-c2c(-c3ccccc3)nc3sccn23)n1)c1ccc(O)cc1	68%
CN1CCN(c2ccc3nc(-c4ccc5nc(-c6ccc(OCCC(C)(C)C)cc6)[nH]c5c4)[nH]c3c2)CC1	10.5%
O=C(Nc1ccccc1N1CCCC1=O)c1oc2ccc(F)cc2c1-c1cnn(-c2ccccc2)c1	84.8% [50 µM]
O=S(=O)(NCCCNc1nccc(-c2c(-c3ccc(F)c(O)c3)nc3sccn23)n1)c1ccc(F)cc1	-54.8% (active)
Cc1[nH]c(C(=O)Nc2ccccc2OC2CCN(CCN3CCOCC3)CC2)c(Cl)c1Cl	97.9%
COC(=O)c1nc(-c2ccccc2)oc1S(=O)(=O)Cc1ccccc1	16.8%
Cc1ccc(/C=C2\COc3ccc(O)c(O)c3C2=O)cc1	-15% (active)
O=C1/C(=C\C(Cl)=C/c2ccc([N+](=O)[O-])cc2)SC(=S)N1CCc1ccc(O)cc1	2.21% (active)
COc1ccc2c(c1)C(CC(=O)NN)CCC2 (stereo not given)	113%
Cc1nc2ccccc2c(/C=C/c2ccc(F)cc2)c1C(=O)/C=C/c1ccccc1	7.37% (active)
Cc1c(O)c(=O)ccn1C1CCC(CC2CCC(n3ccc(=O)c(O)c3C)CC2)CC1 (stereo not given)	-0.371% (active)
Cc1cc(C(C)(C)C)cc(C)c1Br	108%
C=CC(C)(O)CCC1C(=C)CCC2C(C)(C)CCCC12C (stereo not given)	82.1%
O=C(Nc1ccc([N+](=O)[O-])cc1)c1cc2ccccc2cc1O	-16.7% (active)
COc1cc(OC)c2sc(-c3ccc(-n4cncc4-c4ccc(OC)c(N)c4)cc3)nc2c1	58.4%
Nc1nc(Nc2ccccc2SSc2ccccc2Nc2nc(N)nc(-c3ccc(I)cc3)n2)nc(-c2ccc(I)cc2)n1	83.1%
CCCCCCCCCCCCCCCCCC1=NCCN1CCOC1=C(Cl)C(=O)c2ccccc2C1=O	70.1%
